Compounds with a hit are over-represented: about 7.3% of the library has one in this group of screens.
AmpC detergent: inhibitors of E. coli AmpC beta-lactamase with detergent | actives 0.041% (n = 370,000) | AID 485294 | P00811 | AmpC hydrolysis of nitrocefin, absorbance 480 nm, 0.01% Triton | Potency, µM (highest dose often 114 µM), inactives show at the top dose activity change, negative = inhibition, usual class: inhibitors;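 further: potency means the concentration at half of the fitted maximal effect; 0% = no-compound wells and -100% = no-enzyme wells; nearly all actives have a fitted effect of over 25% in size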
Target sequence (P00811 whole entry, looked up): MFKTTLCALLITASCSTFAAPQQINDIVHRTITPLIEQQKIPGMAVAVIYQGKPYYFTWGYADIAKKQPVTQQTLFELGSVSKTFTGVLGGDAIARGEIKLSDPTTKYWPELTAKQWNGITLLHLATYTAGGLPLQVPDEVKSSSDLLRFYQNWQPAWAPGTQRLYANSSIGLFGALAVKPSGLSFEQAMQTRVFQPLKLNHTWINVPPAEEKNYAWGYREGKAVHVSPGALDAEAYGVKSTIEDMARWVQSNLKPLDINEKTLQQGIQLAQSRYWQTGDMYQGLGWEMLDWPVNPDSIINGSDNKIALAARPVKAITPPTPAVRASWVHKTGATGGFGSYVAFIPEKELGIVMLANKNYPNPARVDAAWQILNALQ
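AmpC (5.3 nM in the dispensed reagent) in 20 mM phosphate pH 7.0 with 0.01% (detergent screen) or 0.0001% Triton X-100 was preincubated with compounds for 15 min at room temperature. Nitrocefin was then added from an 800 uM solution, and hydrolysis was followed at 480 nm.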
HCMV antiviral: blocks human cytomegalovirus replication | HFF cells, HCMV-luciferase reporter, 72 h; hits give low values | activity change, negative = inhibition, % at 57.5 µM | actives 4.5% (n = 410,000); in the data active means activity change below about -60%; inconclusive means no clear call, values can overlap the other calls; inactive means above about -39%
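Steps: HFFs plated, 16 h 37C; compounds added; HCMV-luciferase added to MOI 1 PFU/cell; 72 h 37C; OneGlo reagent, 5 min room temperature; luminescence read, normalized to controls.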
HCV inh: HCV inhibition; Huh7.5.1 HCVcc-Cre infection, luciferase reporter, 44 h; Potency, µM (titrated, usually from 41.8 µM), without a hit: at the highest dose activity change, negative = inhibition, actives largely listed as inhibitors; actives 3.4% (n = 340,000); AID 651820; further: potency means the concentration at half of the fitted maximal effect
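Cells seeded at 1,000/well and cultured 4 h, then compounds added followed by HCVcc-Cre virus (~0.5 moi). After 44 h further culture, luciferase substrate was added, plates held 15 min at room temperature, and luminescence read for 15 sec.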
AmpC inh no detg: inhibitors of E. coli AmpC beta-lactamase without detergent; P00811; AmpC nitrocefin hydrolysis, absorbance 480 nm, 0.0001% Triton; Potency, µM (highest dose often 57.1 µM), inactives show at the top dose activity change, negative = inhibition, actives largely listed as inhibitors; actives 0.52% (n = 330,000);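 further: potency means the concentration at half of the fitted maximal effect; plate controls were no compound for no effect and no enzyme for full effect; nearly all actives have a fitted effect of over 20% in size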
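AmpC (5.3 nM in the dispensed reagent) in 20 mM phosphate pH 7.0 with 0.01% (detergent screen) or 0.0001% Triton X-100 was preincubated with compounds for 15 min at room temperature. Nitrocefin was then added from an 800 uM solution, and hydrolysis was followed at 480 nm.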
FMDV inh: foot and mouth disease virus antiviral activity; AID 1159524; actives 1.2% (n = 410,000); Potency, µM (series often up to 57.9 µM), for inactives: at the top dose activity change, negative = inhibition, most hits filed as inhibitors; FMDV antiviral cell-based qHTS; calls by dose curve; tested in HEK293T cells; further: read-out not given here; potency means the concentration at half of the fitted maximal effect; nearly all actives have a fitted effect of over 45% in size
* hit, by the source's call. Unless noted, the call rests on the fitted dose curve; in most records, active means well fitted curve in the direction sought with a large enough effect; inconclusive means small, poorly fitted or top-dose-only effect, or another doubt; inactive means no such curve, though single readings can be large; an effect the other way counts as inactive or inconclusive. Unless noted, on the % scale 0 is the no-effect control and ±100 the full control effect.

What do the screens show for `O=C(NC[C@@H]1CCCO1)c1cccc2c1C(=O)c1ccc(N3CCOCC3)cc1S2(=O)=O`?
HCMV antiviral: -3; HCV inh: 19%; AmpC inh no detg: -5%; FMDV inh: -21%

How did CN(C)CCNC(=O)C1CCN(Cc2cc3ccccc3n2Cc2ccccc2)CC1 do in these assays?
AmpC detergent: -4%; HCMV antiviral: -101*

Results for Cc1cccc(CN2C(=O)c3ccccc3Sc3ccc(C(=O)NCc4ccco4)cc32)c1 ?
AmpC detergent: 10%; HCMV antiviral: -73*; FMDV inh: -7%

Results for CSc1nnc(C(C)(C)C)c(=O)n1/N=C/c1ccc(C(C)C)cc1 ?
AmpC detergent: 5%; HCMV antiviral: -63*; HCV inh: 10%; AmpC inh no detg: -11%; FMDV inh: 7%

Results for O=[N+]([O-])c1ccc(NN=Cc2cc(Br)ccc2O)nc1 ?
HCMV antiviral: -100*; HCV inh: inconclusive; FMDV inh: 7%

How did COc1cccc(-c2cc3c(c(OC)c2)OCCN(Cc2cccn2-c2ccccn2)C3)c1 do in these assays?
FMDV inh: 1%

What do the screens show for `COc1ccc2c(c1)OCC(O)(c1ccccc1)C2=O` (stereo not drawn)?
HCMV antiviral: 0; HCV inh: 7%; FMDV inh: -4%

How did COc1cccc(-n2c(=O)c3c(C)c(C)sc3n(CC(=O)NCCc3ccc(OC)c(OC)c3)c2=O)c1 do in these assays?
AmpC detergent: 14%; HCMV antiviral: 0; FMDV inh: -12%

Results for CC(=O)NCCc1c[nH]c2ccccc12 ?
AmpC detergent: inconclusive; HCV inh: 0%; AmpC inh no detg: -17%; FMDV inh: -7%

What do the screens show for `Cc1cc(C)c(-c2csc(NC(=O)c3n[nH]c(=O)c4ccccc34)n2)c(C)c1`?
AmpC detergent: -3%; HCMV antiviral: -73*; HCV inh: inconclusive; AmpC inh no detg: -30%; FMDV inh: inconclusive

Results for Cn1c(=O)c2cc(NC(=S)NCc3ccccc3F)ccc2n1Cc1ccccc1 ?
HCMV antiviral: -20; FMDV inh: -18%

What do the screens show for `CCOC(=O)c1cc(-c2ccccc2)n(CCCC(=O)Nc2cc(C)ccc2OC)c1C`?
AmpC detergent: 10%; HCMV antiviral: inconclusive; FMDV inh: -18%

How did O=C(Cn1nc(C(F)(F)F)cc1C1CC1)NCc1ccccc1F do in these assays?
AmpC detergent: inconclusive; HCMV antiviral: -69*; HCV inh: -14%; AmpC inh no detg: -10%; FMDV inh: -15%

How did O=C(Cn1nc(-c2ccccc2Cl)ccc1=O)Nc1ccccc1-c1ccccc1 do in these assays?
AmpC detergent: -2%; HCMV antiviral: -64*; HCV inh: inconclusive; AmpC inh no detg: -18%; FMDV inh: -17%

What do the screens show for `CCOC(=O)N1CCN(c2c(F)cc3[nH]c(=S)[nH]c3c2Br)CC1`?
AmpC detergent: -1%; HCMV antiviral: -12; HCV inh: -14%; AmpC inh no detg: 28µM*; FMDV inh: -25%

How did CCc1c(C)nc2ncnn2c1NCCc1ccc(OC)cc1 do in these assays?
AmpC detergent: -1%; HCMV antiviral: -92*; HCV inh: 5.6µM*; AmpC inh no detg: -17%; FMDV inh: 11µM*

Results for COc1ccc(-n2sc3ccc(F)cc3c2=O)cc1 ?
AmpC detergent: -14%; HCMV antiviral: -5; HCV inh: 2.8µM*; AmpC inh no detg: -33%; FMDV inh: -59%

What do the screens show for `Cc1ccc(NC(=O)c2cnn3c(C(F)F)cc(-c4ccccc4)nc23)cc1F`?
AmpC detergent: 26%; HCMV antiviral: -27; FMDV inh: inconclusive

How did Cc1cccc2c1cnn2C(=O)Nc1ccccc1Cl do in these assays?
AmpC detergent: 1%; HCMV antiviral: 60; HCV inh: inconclusive; AmpC inh no detg: -8%; FMDV inh: 43%

What do the screens show for `CC1=C(C(=O)Nc2ccccc2)C(c2cccc(Cl)c2)n2nc(SCC(=O)c3ccc(C)cc3)nc2N1` (stereo not drawn)?
AmpC detergent: -1%; HCMV antiviral: 4; FMDV inh: 9%

What do the screens show for `CCCCNc1nc(Oc2ccc(OCCC)nn2)nc(N(C)C)n1`?
AmpC detergent: 9%; HCMV antiviral: 10; FMDV inh: -20%

What do the screens show for `CN(C)S(=O)(=O)c1cccc(NC(=S)N/N=C/c2cc(Br)ccc2O)c1`?
AmpC detergent: -1%; HCMV antiviral: -98*; HCV inh: -22%; AmpC inh no detg: inconclusive; FMDV inh: inconclusive

Results for CCOC(=O)c1cnc(SCC(=O)Nc2cc(OC)cc(OC)c2)nc1N ?
AmpC detergent: inconclusive; HCMV antiviral: -60*; HCV inh: inconclusive; AmpC inh no detg: 2%; FMDV inh: 0%

How did COc1ccc(NC(=O)c2cc(-c3ccncc3)nc3ccc(Br)cc23)cc1OC do in these assays?
AmpC detergent: 3%; HCMV antiviral: -90*; HCV inh: 13µM*; AmpC inh no detg: 15%; FMDV inh: -19%

What do the screens show for `Cc1cc(-c2ccnc(-n3ncc(C(=O)NCC4COCCO4)c3C3CC3)n2)c(C)s1` (stereo not drawn)?
FMDV inh: 47%

How did O=C(NCCCN1CCOCC1)c1ccc2c(c1)N(Cc1cccc(Cl)c1)C(=O)c1ccccc1S2 do in these assays?
AmpC detergent: 4%; HCMV antiviral: -89*; FMDV inh: -21%

How did Cc1[nH]n(-c2ccccc2)c(=O)c1C(=O)Nc1ccccc1 do in these assays?
AmpC detergent: inconclusive; HCMV antiviral: -15; HCV inh: 1%; AmpC inh no detg: -8%; FMDV inh: 17%

What do the screens show for `CN(C)c1cc[n+](Cc2c(Cl)cccc2Cl)cc1`?
AmpC detergent: -11%; HCMV antiviral: -87*; HCV inh: inconclusive; AmpC inh no detg: -9%; FMDV inh: inconclusive

How did COc1ccccc1Nc1nc(NCc2ccco2)c2ccccc2n1 do in these assays?
AmpC detergent: 4%; HCMV antiviral: -99*; HCV inh: inconclusive; AmpC inh no detg: -38%; FMDV inh: inconclusive

Bioassay records (PubChem BioAssay)
